Assay results published in PubChem BioAssay (EPA / NIEHS).
Inconclusive results are not listed. Calls of active or inactive are those of the source. Rule for the calls: active = hit-call score of the fitted dose curve at least 0.9, where 1 is the maximum; inconclusive = response in the unintended direction; inactive = score below 0.9.

The compounds below were run against Retinoic acid receptor alpha (Homo sapiens) (UniProt P10276) (assay: ATG_RARa_TRANS: Attagene TRANS-FACTORIAL HepG2 Assay for human Retinoic Acid Receptor alpha (RARa) (AID 2283005)).
Retinoic acid receptor alpha (Homo sapiens), sequence (P10276 whole entry, looked up, the tested form may be a part): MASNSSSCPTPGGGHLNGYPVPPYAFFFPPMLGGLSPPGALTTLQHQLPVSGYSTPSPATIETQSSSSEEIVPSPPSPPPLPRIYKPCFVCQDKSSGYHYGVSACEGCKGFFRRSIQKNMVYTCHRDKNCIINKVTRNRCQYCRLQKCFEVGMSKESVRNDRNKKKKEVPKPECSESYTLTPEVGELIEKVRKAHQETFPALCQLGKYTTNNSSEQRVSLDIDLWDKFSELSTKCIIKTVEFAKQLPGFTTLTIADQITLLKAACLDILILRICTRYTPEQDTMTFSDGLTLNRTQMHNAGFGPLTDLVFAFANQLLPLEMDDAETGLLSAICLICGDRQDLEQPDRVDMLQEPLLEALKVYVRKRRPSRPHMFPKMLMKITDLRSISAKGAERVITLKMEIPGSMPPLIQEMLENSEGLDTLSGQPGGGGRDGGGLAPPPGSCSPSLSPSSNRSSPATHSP
Procedure, shortened: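 HepG2 cells transiently transfected with multiple reporter units expressing chimeric RARα-GAL4 fusion, with GAL4-UAS-driven reporters. After 24 h compound exposure, reporter mRNA induction quantified by RT-PCR and capillary electrophoresis with fluorescent labeling; gain-of-signal fitted relative to DMSO control.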

outcome, inactive:
Cc1cccc2c1ccc1ccccc12
CCCCCCCCCCCCCCCCCC[N+](C)(C)Cc1ccccc1
O=C(OC(=O)C(F)(F)C(F)(F)F)C(F)(F)C(F)(F)F
CCCCCCC(C)(C)C(=O)O
COc1cc(OC)nc(NC(=O)NS(=O)(=O)Nc2ccccc2C(=O)N(C)C)n1
CCCCCCCCCCCC[N+](C)(C)CCCCCCCCCCCC
O=C(O)C(F)(F)OC(F)(F)C(F)(F)OC(F)(F)C(F)(F)OC(F)(F)C(F)(F)C(F)(F)C(F)(F)F
CC1=NN(c2ccccc2)C(=O)C1
Oc1cc2ccccc2cc1O
O=C1c2ccccc2C(=O)c2c(O)c(O)cc(O)c21
OCC1CCC(CO)CC1 (centres undefined)
FC(F)(F)C1(F)C(F)(F)C(F)(F)C(F)(F)C(F)(C(F)(F)F)C1(F)F (centres undefined)
CCc1cccc(CC)c1N(COC)C(=O)CS(=O)(=O)O
c1cnc2c(c1)ccc1cccnc12
FC(F)(F)N1C(F)(F)C(F)(F)OC(F)(F)C1(F)F
C[N+](C)(CCCNS(=O)(=O)CCC(F)(F)C(F)(F)C(F)(F)C(F)(F)C(F)(F)C(F)(F)F)CC(=O)[O-]
O=P(O)(O)CCC(F)(F)C(F)(F)C(F)(F)C(F)(F)C(F)(F)C(F)(F)C(F)(F)C(F)(F)F
O=C(NCc1ncc(C(F)(F)F)cc1Cl)c1c(Cl)cccc1Cl
CCCCN(C)C
